# TSHR antag – human thyrotropin receptor antagonism; TSHR-expressing cells, TSH-stimulated cAMP HTRF, 2 h; stronger effect = lower value; 0.2% of 330,000 active; activity change, negative = inhibition, % at 11.5 µM;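 active = activity change below a set negative limit, meaning inhibition stronger than a set level, cut at about -70% in these data; inconclusive = activity change between two set negative limits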; note: % is set by controls: 0 for no effect and ±100 for the full control effect
#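 Inhibition of cAMP made by TSHR-expressing cells under TSH stimulation (4nM final, EC80; 2 h, 37 deg C) is quantified with a one-step lysis HTRF kit, anti-cAMP cryptate versus cAMP-d2.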
# D3 antag – antagonists of human D3 dopamine receptor; max response, negative = inhibition, %; 2.5% of 360,000 active; D3R cells, DiscoveRx beta-arrestin luminescence, antagonist mode; stronger effect = lower value; in the data active = max response below about -50%; inconclusive = no clear call, values can overlap the other calls; note: % is set by controls: 0 for no effect and ±100 for the full control effect
#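 Cells expressing the human receptor were seeded at 1500 cells/well, incubated overnight at 37 degrees C in 5% CO2, then exposed to library compounds with dopamine controls for 90 minutes at 37 degrees C before luminescent detection.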
# D3 ag – activates the human D3 dopamine receptor. P35462. D3R DiscoveRx beta-arrestin cells, luminescence, 90 min. max activation, %. 0.58% of 410,000 active; in the data active = max activation above about 30%; note: 0% is about no effect
#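 Agonist mode: compounds and dopamine controls were applied to plated cells for 90 min at 37 degrees C after an overnight attachment at 1500 cells/well. Luminescent read-out followed 30 - 60 minutes at room temperature with DiscoveRx detection reagent.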
# B2AR arrestin – recruits beta-arrestin to the human beta2-adrenergic receptor; beta-arrestin recruitment to beta2AR, cell-based reporter; Potency, µM (series often up to 46.1 µM), without a hit: at the top dose activation, hits mostly activators; 0.02% of 330,000 active; AID 492947; active = well fitted activation curve with a large enough effect; inconclusive = small, poorly fitted or top-dose-only effect;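 note: potency is the fitted concentration of half-maximal effect; 0% = DMSO controls and full agonism = EC100 isoproterenol or metaproterenol; nearly all actives have a fitted effect of over 65% in size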
# Target sequence (P07550 whole entry, looked up): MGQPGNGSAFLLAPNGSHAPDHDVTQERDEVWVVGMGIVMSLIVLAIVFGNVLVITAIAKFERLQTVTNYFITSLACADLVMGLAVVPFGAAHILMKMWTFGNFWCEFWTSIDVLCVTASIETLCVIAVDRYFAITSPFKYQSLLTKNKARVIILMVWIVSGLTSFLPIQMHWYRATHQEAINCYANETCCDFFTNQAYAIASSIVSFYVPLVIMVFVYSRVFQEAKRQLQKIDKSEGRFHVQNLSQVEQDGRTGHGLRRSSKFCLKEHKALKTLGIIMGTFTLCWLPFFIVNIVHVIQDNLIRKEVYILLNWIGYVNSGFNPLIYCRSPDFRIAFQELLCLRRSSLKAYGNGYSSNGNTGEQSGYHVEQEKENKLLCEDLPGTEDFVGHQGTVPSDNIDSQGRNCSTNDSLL
# The depositor's hits bear a star; ? = inconclusive; nt = not tested or not shown. In the library only some 2.9% were active in any assay of this set; here they are far more common.
SMILES,TSHR antag,D3 antag,D3 ag,B2AR arrestin
CC1CCN(c2ccc3c(c2)S(=O)(=O)c2cccc(C(=O)NC4CC4)c2C3=O)CC1,-10,50,52*,2%
CCn1c2ccccc2c2cc(CN3CCN(Cc4ccccc4Cl)CC3)ccc21,nt,nt,-18,nt
CCOc1ccccc1OCCN1CCC(Cc2ccccc2)CC1,9,-99*,-38,0%
CC(C)[C@H]1CN=C2N(CCNC(=O)CCC3CCCCC3)[C@H](Cc3ccc(O)cc3)CN21,19,-83*,-62,3%
O=C(CN1CCOCC1)Nc1nc2ccc([N+](=O)[O-])cc2s1,-5,-85*,-22,0%
Cc1ccc(SCC(=O)Nc2ccc(N3CCN(C)CC3)c(F)c2)c(C)c1,9,-98*,-3,0%
CC(C)C[C@@H](CN)NC(=O)c1nc[nH]c1C(=O)N[C@@H](Cc1c[nH]c2ccccc12)C(=O)CNC[C@H](C)NC(=O)c1nc[nH]c1C(=O)N[C@@H](CC(=O)O)C(=O)O,nt,-53*,-31,nt
COc1ccc(N2C(=O)CS/C2=N\C(=S)Nc2ccccc2)cc1,-8,-20,-20,5.6µM*
CCN(CC)C(=O)C1=C(C)N(CCCOC)C(=O)C(CC(=O)NC2CCCC2)C1 (stereo not given),nt,20,1,nt
CCC(Sc1nc(C)cc(C)n1)C(=O)Nc1cc(C)on1 (stereo not given),-12,-53*,0,13%
Cc1cc(-c2cccs2)c2c(n1)sc1c(=O)[nH]c(=O)[nH]c12,-13,-84*,-2,0%
Cc1cc(C)c(NC(=O)CSc2nc(=O)[nH]c3c2CCCC3)c(C)c1,nt,nt,4,nt
COc1ccc(-n2nnc(-c3nc(-c4ccc5c(c4)OCO5)no3)c2C)cc1Cl,nt,nt,8,nt
COc1ccc(N2CCN(C(CNC(=O)C(=O)NCC3CCCO3)c3ccco3)CC2)cc1 (stereo not given),18,-8,-3,-1%
Cn1cc(CN2CCC(n3nccc3NC(=O)CCCc3ccccc3)CC2)cn1,2,-4,0,-1%
O=C(C1CCN(S(=O)(=O)c2cccc3nsnc23)CC1)N1CCn2c1nc1ccccc12,-12,-101*,-22,-1%
CCN(CC)CCNC(=O)c1ccc2c(c1)NC(=O)C(CS(=O)(=O)Cc1ccc(F)cc1Cl)N2 (stereo not given),nt,nt,-10,nt
CCOC(=O)c1ccccc1NC(=O)CSc1cn(CC(=O)N2CCOCC2)c2ccccc12,nt,nt,-6,nt
COc1cc(CN2CCN(C(O)(c3ccccc3)c3ccccc3)CC2)cc(OC)c1OC,7,-72*,-23,-1%
COCCn1c(SCC(=O)NNC(=O)c2cc(Cl)ccc2OC)nnc1-c1ccncc1,-7,-100*,-28,0%
C[C@H](NC(=O)c1[nH]cnc1C(=O)Nc1ccc(CNC(=O)OC(C)(C)C)cc1)C(=O)OCc1ccccc1,-14,42,80*,0%
CCCCN(C=O)c1c(CC)nc2c(OCCn3cccc3)cccn12,nt,-82*,-13,nt
O=C(COC(=O)Cc1ccccc1F)Nc1ccc2[nH]c(=O)[nH]c2c1,5,-5,-9,0%
COc1cccc(NC(=O)c2ccc(-c3nc(COc4ccccc4)c(C)o3)cc2)c1,nt,nt,62*,nt
CCOc1ccc(CCNC(=O)c2nnc(Cc3ccc(Cl)cc3Cl)o2)cc1OCC,nt,nt,5,nt
SMILES,TSHR antag,D3 antag,D3 ag,B2AR arrestin
CCn1c(SCC(=O)Nc2ccccc2F)nnc1-c1ccoc1C,-1,-55*,-25,0%
C=CCN1CCN(C(=O)c2cc3c(s2)CCCC3)CC1,-4,-58*,-26,0%
Cc1cccc(C)c1NC(=O)CCC(=O)N1Cc2ccccc2Oc2ncccc21,nt,nt,-15,nt
O=S(=O)(NN=C1CCCCCC1)c1ccc(Cl)cc1,-4,-4,-1,-1%
OCC1(Cc2cccc(Cl)c2)CCCN(Cc2cnn(-c3ccccc3)c2)C1 (stereo not given),-9,-62*,-18,0%
Cc1nnc(SCC(=O)NCC2CCCO2)n1Cc1ccccc1 (stereo not given),-2,-8,78*,-1%
COc1cc2c(cc1OC)C(COc1cc(C)cc(C)c1)N(C(=O)COc1ccccc1)CC2 (stereo not given),nt,nt,6,nt
COc1cc(/C=C/C(=O)OCC(=O)NC(=O)NC23CC4CC(CC(C4)C2)C3)ccc1OCC#N,-13,-53*,-7,-2%
NC(N)=NCCCC(NC(=O)c1ccccc1)C(=O)Nc1ccc2ccccc2c1 (stereo not given),3,?,-70,0%
COc1ccc(-c2cnc(C(O)c3ccc(OC)c(F)c3)[nH]2)cc1 (stereo not given),nt,-2,4,nt

# High-throughput results deposited in PubChem by National Center for Advancing Translational Sciences (NCATS).
